Assay results: the supplement of paper PMC8728848
About 410 targets per protein were measured; listed, in parts, are those with the strongest signals and a random draw of the rest.

Legend:
Assay in all cases: glycan array binding signal (z-score within array); higher = stronger binding
Settings in all cases: glycan notation: IUPAC condensed, linker removed
[1] = molecular target: Neu5Ac(a2-6)Gal(b1-4)GlcNAc(b1-3)Gal(b1-4)GlcNAc(b1-3)Gal(b1-4)GlcNAc(b1-2)Man(a1-3)[Neu5Ac(a2-6)Gal(b1-4)GlcNAc(b1-3)Gal(b1-4)GlcNAc(b1-3)Gal(b1-4)GlcNAc(b1-2)Man(a1-6)]GalNAc
Method in brief: (§1)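 From the Consortium for Functional Glycomics database, 3228 arrays were curated, keeping only those whose protein sequence was available. Binding is given as a within-array Z-score averaged across arrays sharing a protein sequence and across linkers. Negative Z-scores can be read as non-binding.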

[2] = molecular target: Neu5Ac(a2-6)Gal(b1-4)GlcNAc(b1-3)GalNAc
Method in brief: as §1

[3] = molecular target: Neu5Ac(a2-8)Neu5Ac(a2-8)Neu5Ac(a2-3)Gal(b1-4)Glc
Method in brief: as §1

B1: GS7807Q-bfa-507-19-507 (Bacteroides fragilis) (protein)
chain: ASCNKFDDLNTNPDAATKVTAPMLATKLILNITQQGSAKNFVYHSMLSKQIAWSENASDEQYNLFGRTDFDGYTILTNCQKMVDAANEGDKDSYAALAKFMKAYKLFYKSLEVGDIPYSDALKGEEGVQKPKYDTQKEVMRQVLEDLEEAYTLFSSGSDFDGDPIFGGDTENWKKTVVAFELKVLTHLCKKDTDADLKVKERFARLVSSGSLMTSNADNFQLVYSNKAGQLYPFYYTQNKHSDYLMMSSVIIDNLKKFNDYRMFYYASPAKAQTDKGIKDSEWDAYLSIDPSDSYSNISVLYGKGEFCLANLRYTRVPEGEPLMRLSYAEQNFILAEGAVRGWISEDASTYYKKGIEASMNFIADNTPDKEEYTHGRTITQEYIQEYLAQPVIQLSGDKEKDLEMILLQRYLASFLQHPYDAYYDYRRTGYPVLPINPSTNLNTEKNKIPTRWMYPEAEFSYNPDNANEAVQRQYNGSDDVNKLMWILQ
Question: Which results are given for B1?
Answer: glycan array binding signal (z-score) [1]: 3.17; glycan array binding signal (z-score) [2]: 0.841; glycan array binding signal (z-score) [3]: -0.141
